# Results published in the supplement of paper PMC8728848.
# Only a selection was taken, and the strongest signals are over-represented in it overall.
# Tests used:
# Test in all cases: glycan array binding signal (z-score within array); higher = stronger binding
# Conditions in all cases: glycan notation: IUPAC condensed, linker removed
# [1] = target: Fuc(a1-2)Gal(b1-3)[Fuc(a1-4)]GlcNAc
# Summary of the method: (§1)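 The binding signal is a Z-score computed within each array. Data were drawn from 3228 arrays in the Consortium for Functional Glycomics database, restricted to those with a known protein sequence. Scores were averaged over arrays of the same protein sequence at different concentrations or buffers, and over linkers, and negative values can be taken as non-binding.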
# [2] = target: Fuc(a1-2)[Gal(a1-3)]Gal(b1-4)GlcNAc(b1-2)Man(a1-3)[Fuc(a1-2)[Gal(a1-3)]Gal(b1-4)GlcNAc(b1-2)Man(a1-6)]Man(b1-4)GlcNAc(b1-4)GlcNAc
# Summary of the method: as §1
# [3] = target: Fuc(a1-2)[GalNAc(a1-3)]Gal(b1-3)GlcNAc(b1-2)Man(a1-3)[Fuc(a1-2)[GalNAc(a1-3)]Gal(b1-3)GlcNAc(b1-2)Man(a1-6)]Man(b1-4)GlcNAc(b1-4)GlcNAc
# Summary of the method: as §1
# [4] = target: Fuc(a1-3)[Gal(b1-4)]GlcNAc(b1-2)Man(a1-3)[Fuc(a1-3)[Gal(b1-4)]GlcNAc(b1-2)Man(a1-6)]Man(b1-4)GlcNAc(b1-4)GlcNAc
# Summary of the method: as §1
# [5] = target: Fuc(a1-3)[Gal(b1-4)]GlcNAc(b1-3)Gal(b1-3)[Fuc(a1-4)]GlcNAc
# Summary of the method: as §1
# [6] = target: Gal(a1-3)Gal(b1-3)GlcNAc(b1-2)Man(a1-3)[Gal(a1-3)Gal(b1-3)GlcNAc(b1-2)Man(a1-6)]Man(b1-4)GlcNAc(b1-4)GlcNAc
# Summary of the method: as §1
# [7] = target: Gal(b1-3)[GlcNAc(b1-6)]GalNAc
# Summary of the method: as §1
# [8] = target: Gal(b1-4)GlcNAc(a1-6)Gal(b1-4)GlcNAc
# Summary of the method: as §1
# [9] = target: Gal3S(b1-3)[Fuc(a1-4)]GlcNAc
# Summary of the method: as §1
# Gal6S(b1-4)Glc = target: Gal6S(b1-4)Glc
# Summary of the method: as §1
# GalNAc(a1-3)Gal = target: GalNAc(a1-3)Gal
# Summary of the method: as §1
# [10] = target: GlcNAc(a1-4)Gal(b1-4)GlcNAc(b1-3)Gal(b1-4)GlcNAc(b1-3)Gal(b1-4)GlcNAc
# Summary of the method: as §1
# [11] = target: GlcNAc(a1-4)Gal(b1-4)GlcNAc(b1-3)Gal(b1-4)[Fuc(a1-3)]GlcNAc(b1-3)Gal(b1-4)[Fuc(a1-3)]GlcNAc
# Summary of the method: as §1
# [12] = target: Man(a1-3)[Man(a1-6)]Man(a1-6)[Man(a1-3)]Man
# Summary of the method: as §1
# [13] = target: Neu5Ac(a2-3)Gal(b1-3)GalNAc(b1-4)[Neu5Ac(a2-3)]Gal(b1-4)Glc
# Summary of the method: as §1
# [14] = target: Neu5Ac(a2-3)Gal(b1-3)GlcNAc
# Summary of the method: as §1
# [15] = target: Neu5Ac(a2-3)Gal(b1-4)GlcNAc(b1-3)Gal(b1-4)GlcNAc(b1-3)Gal(b1-4)GlcNAc
# Summary of the method: as §1
# [16] = target: Neu5Ac(a2-3)Gal(b1-4)GlcNAc(b1-3)Gal(b1-4)[Fuc(a1-3)]GlcNAc
# Summary of the method: as §1
# [17] = target: Neu5Ac(a2-3)Gal(b1-4)GlcNAc(b1-6)[Neu5Ac(a2-3)Gal(b1-3)]GalNAc
# Summary of the method: as §1
# [18] = target: Neu5Ac(a2-3)Gal(b1-4)[Fuc(a1-3)]GlcNAc(b1-3)GalNAc
# Summary of the method: as §1
# [19] = target: Neu5Ac(a2-3)Gal(b1-4)[Fuc(a1-3)]GlcNAc6S
# Summary of the method: as §1
# [20] = target: Neu5Ac(a2-6)Gal(b1-4)GlcNAc(b1-2)Man(a1-6)[GlcNAc(b1-2)Man(a1-3)]Man(b1-4)GlcNAc(b1-4)GlcNAc
# Summary of the method: as §1
# [21] = target: Neu5Ac(a2-6)GlcNAc(b1-4)GlcNAc(b1-4)GlcNAc
# Summary of the method: as §1
# [22] = target: Neu5Ac(a2-8)Neu5Ac(a2-8)Neu5Ac(a2-8)Neu5Ac(a2-3)[GalNAc(b1-4)]Gal(b1-4)Glc
# Summary of the method: as §1
# [23] = target: Neu5Gc(a2-3)Gal(b1-3)[Fuc(a1-4)]GlcNAc
# Summary of the method: as §1
# [24] = target: Fuc(a1-2)Gal(b1-4)[Fuc(a1-3)]GlcNAc(b1-2)Man(a1-3)[Fuc(a1-2)Gal(b1-4)[Fuc(a1-3)]GlcNAc(b1-2)Man(a1-6)]Man(b1-4)GlcNAc(b1-4)GlcNAc
# Summary of the method: as §1
# [25] = target: Fuc(a1-2)[GalNAc(a1-3)]Gal(b1-4)GlcNAc(b1-2)Man(a1-3)[Fuc(a1-2)[GalNAc(a1-3)]Gal(b1-4)GlcNAc(b1-2)Man(a1-6)]Man(b1-4)GlcNAc(b1-4)GlcNAc
# Summary of the method: as §1
# [26] = target: Fuc(a1-3)[Gal(b1-4)]GlcNAc
# Summary of the method: as §1
# [27] = target: Fuc(a1-3)[Gal(b1-4)]GlcNAc(b1-4)Gal(b1-4)[Fuc(a1-3)]GlcNAc
# Summary of the method: as §1
# [28] = target: Gal(b1-3)[Fuc(a1-4)]GlcNAc(b1-2)Man(a1-3)[Gal(b1-3)[Fuc(a1-4)]GlcNAc(b1-2)Man(a1-6)]Man(b1-4)GlcNAc(b1-4)GlcNAc
# Summary of the method: as §1
# [29] = target: Gal(b1-4)GlcNAc(b1-2)Man(a1-3)[GlcNAc(b1-2)Man(a1-6)]Man(b1-4)GlcNAc(b1-4)GlcNAc
# Summary of the method: as §1
# [30] = target: Gal(b1-4)GlcNAc(b1-3)GalNAc
# Summary of the method: as §1
# [31] = target: Gal(b1-4)GlcNAc(b1-3)[GlcNAc(b1-6)]Gal(b1-4)GlcNAc
# Summary of the method: as §1
# [32] = target: Gal3S(b1-4)[Fuc(a1-3)]Glc6S
# Summary of the method: as §1
# [33] = target: GalNAc(b1-3)Gal(a1-6)Gal(b1-4)Glc
# Summary of the method: as §1
# Glc(b1-6)Glc = target: Glc(b1-6)Glc
# Summary of the method: as §1
# [34] = target: GlcNAc(b1-2)Gal(b1-3)GalNAc
# Summary of the method: as §1
# [35] = target: GlcNAc(b1-2)Man(a1-3)[GlcNAc(b1-2)Man(a1-6)]Man(b1-4)GlcNAc(b1-4)[Fuc(a1-6)]GlcNAc
# Summary of the method: as §1
# GlcNAc(b1-3)Gal = target: GlcNAc(b1-3)Gal
# Summary of the method: as §1
# [36] = target: GlcNAc(b1-3)Gal(b1-3)GalNAc
# Summary of the method: as §1
# [37] = target: Neu5Ac(a2-3)Gal(b1-3)[Neu5Ac(a2-6)]GalNAc
# Summary of the method: as §1
# [38] = target: Neu5Ac(a2-3)Gal(b1-4)[Fuc(a1-3)]GlcNAc(b1-6)[Gal(b1-3)]GalNAc
# Summary of the method: as §1
# [39] = target: Neu5Ac(a2-3)Gal6S(b1-4)GlcNAc
# Summary of the method: as §1
# [40] = target: Neu5Ac(a2-6)Gal(b1-4)GlcNAc(b1-2)Man(a1-3)[GlcNAc(b1-2)Man(b1-4)GlcNAc(b1-2)Man(a1-6)]Man(b1-4)GlcNAc(b1-4)GlcNAc
# Summary of the method: as §1
# [41] = target: Neu5Ac9Ac(a2-3)Gal(b1-4)GlcNAc
# Summary of the method: as §1
# [42] = target: Neu5Gc(a2-3)Gal(b1-4)GlcNAc
# Summary of the method: as §1
binder,measurement,setting,value
"SAG1 (Toxoplasma gondii), P13664 (protein) MSVSLHHFIISSGFLTSMFPKAVRRAVTAGVFAAPTLMSFLRCGVMASDPPLVANQVVTCPDKKSTAAVILTPTENHFTLKCPKTALTEPPTLAYSPNRQICPAGTTSSCTSKAVTLSSLIPEAEDSWWTGDSASLDTAGIKLTVPIEKFPVTTQTFVVGCIKGDDAQSCMVTVTVQARASSVVNNVARCSYGADSTLGPVKLSAEGPTTMTLVCGKDGVKVPQDNNQYCSGTTLTGCNEKSFKDILPKLTENPWQGNASSDKGATLTIKKEAFPAESKSVIIGCTGGSPEKHHCTVKLEFAGAAGSAKSAAGTASHVSIFAMVIGLIGSIAACVA",glycan array binding signal (z-score),[1],0.139
same,glycan array binding signal (z-score),[2],0.615
same,glycan array binding signal (z-score),[3],-0.505
same,glycan array binding signal (z-score),[4],1.86
same,glycan array binding signal (z-score),[5],-0.232
same,glycan array binding signal (z-score),[6],1.47
same,glycan array binding signal (z-score),[7],-0.229
same,glycan array binding signal (z-score),[8],-0.386
same,glycan array binding signal (z-score),[9],7.52
same,glycan array binding signal (z-score),Gal6S(b1-4)Glc,-0.579
same,glycan array binding signal (z-score),GalNAc(a1-3)Gal,-0.761
same,glycan array binding signal (z-score),[10],0.265
same,glycan array binding signal (z-score),[11],2.24
same,glycan array binding signal (z-score),[12],-0.442
same,glycan array binding signal (z-score),[13],0.728
same,glycan array binding signal (z-score),[14],0
same,glycan array binding signal (z-score),[15],-0.703
same,glycan array binding signal (z-score),[16],1.71
same,glycan array binding signal (z-score),[17],1.61
same,glycan array binding signal (z-score),[18],3.63
same,glycan array binding signal (z-score),[19],-0.651
same,glycan array binding signal (z-score),[20],-0.2
same,glycan array binding signal (z-score),[21],-0.384
same,glycan array binding signal (z-score),[22],-0.241
same,glycan array binding signal (z-score),[23],0.031
"BSR4 (Toxoplasma gondii), Q95NL6 (protein) MVMMGSMQQRRGGLRSNARQLLAVCMSGVVFFSSGQAVADNLLEGLLHRTLQQQVEVTSRLTVAGSDAKCDFFTPATQDSPPVSGSLTLSKGRMTATFECSATQALSISTIPTNIEQNVCDPKKTTNGTVCQFGANGSAGTEVTLKDLLETDRIVNWKVNEQREESNKSQKWSLELHNEDLPLTDKAFVVGCQATSAARGTESGKTAACKLTVNVEARASSLAENNVVTCAYGKGSNPNPVEVEMSTEKNTLTINCGSDGSLQPTTYAEEYCVADSKDVNRCSTTRFVEIFPKFLKSWWVTETQKRTSATLTIPQTDLPEADQQFLVGCVPKKTAPEDPKKDKESGTETGAPTSCTVLVTVKAASSASHASPTVQILAAASSAAA",glycan array binding signal (z-score),[1],0.187
same,glycan array binding signal (z-score),[24],1.41
same,glycan array binding signal (z-score),[25],-0.071
same,glycan array binding signal (z-score),[26],0.23
same,glycan array binding signal (z-score),[27],1.44
same,glycan array binding signal (z-score),[28],1.39
same,glycan array binding signal (z-score),[29],-0.349
same,glycan array binding signal (z-score),[30],0.454
same,glycan array binding signal (z-score),[31],0.261
same,glycan array binding signal (z-score),[9],5.04
same,glycan array binding signal (z-score),[32],0.993
same,glycan array binding signal (z-score),GalNAc(a1-3)Gal,-0.538
same,glycan array binding signal (z-score),[33],-0.617
same,glycan array binding signal (z-score),Glc(b1-6)Glc,-0.765
same,glycan array binding signal (z-score),[10],-0.25
same,glycan array binding signal (z-score),[11],1.8
same,glycan array binding signal (z-score),[34],0.324
same,glycan array binding signal (z-score),[35],7.79
same,glycan array binding signal (z-score),GlcNAc(b1-3)Gal,-0.636
same,glycan array binding signal (z-score),[36],1.23
same,glycan array binding signal (z-score),[37],0.026
same,glycan array binding signal (z-score),[16],0.289
same,glycan array binding signal (z-score),[18],3.61
same,glycan array binding signal (z-score),[38],1.73
same,glycan array binding signal (z-score),[39],-0.227
same,glycan array binding signal (z-score),[40],-0.667
same,glycan array binding signal (z-score),[21],-0.434
same,glycan array binding signal (z-score),[41],0.407
same,glycan array binding signal (z-score),[42],-0.102
